Source: PubChem (The Scripps Research Institute Molecular Screening Center)
ssDAF12 agonist – activates DAF-12 receptor from parasite S. stercoralis; HEK293 ssDAF-12/GRIP1 lit1-tk-luc reporter, luminescence; % of 3 µM dafachronic acid response; activation, % at 6.8 µM; 1% of 370,000 active;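 active means activation above the mean over all tested compounds plus 3 SD, cut at about 0.9% in these data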;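 further: 0% = DMSO-only wells and 100% = 3 µM delta7-dafachronic acid wells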
hcDAF-12 act – activators of H. contortus DAF-12 nuclear receptor; HEK293 hcDAF-12 lit1-tk-luc reporter, luminescence; 0% DMSO, 100% Δ7-dafachronic acid; activation, % at 6.8 µM; 1.4% of 370,000 active;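 active means activation above the mean of all tested compounds plus 3 SD, cut at about 5.5% in these data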;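 further: 100% = response to 3 µM Δ7-dafachronic acid high control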
hgDAF12 agonist – hgDAF-12 agonism, primary luciferase screen; 1.8% of 370,000 active; HEK293 GAL4-hgDAF12 UAS-luciferase reporter, agonist luminescence; normalized to butyrate control; activation, % at 6.8 µM; AID 687014;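 active means activation above a cutoff set at the mean of all screened compounds plus 3 SD, cut at about 10% in these data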;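 further: 0% = DMSO wells and 100% = sodium butyrate wells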
DAX1 inh-1 – inhibitors of human orphan nuclear receptor DAX1 (NR0B1) | P51843 | HEK293 Gal4-DAX1 luciferase reporter, luminescence | inhibition, % at 6.75 µM | 0.99% of 340,000 active;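 active means inhibition above the mean over all tested compounds plus 3 SD, cut at about 4.2% in these data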;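 further: 0% = DAX1-transfected cells with DMSO and 100% = empty-vector control cells with DMSO; inhibition shows as a rise in luminescence from relieved DAX1 repression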
DAX1 inh-2 – DAX1 (NR0B1) inhibition, primary screen | 1.1% of 370,000 active | inhibition, % at 6.8 µM | HEK293T StAR-luciferase reporter, SF-1/DAX-1 repression relief | AID 652010;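 active means inhibition above the mean over all tested compounds plus 3 SD, cut at about 3.6% in these data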;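 further: 0% = DAX-1 cells with DMSO and 100% = cells lacking DAX-1 with DMSO; higher inhibition means more luminescence from relief of DAX-1 repression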
hgDAF12 conf – hgDAF-12 agonism, confirmation assay | shares compounds with hgDAF12 agonist | HEK293 GAL4-hgDAF12 luciferase reporter, agonist mode; percent of butyrate response | activation, % at 6.8 µM | 80% of 3,300 active | AID 743050;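 active means mean activation over triplicate wells above the hit cutoff derived from the earlier primary screen, cut at about 11% in these data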;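 further: 0% = DMSO low control and 100% = 2 mM sodium butyrate high control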
LXR ag 2 – activates human LXR-beta, counter-screen for DAF-12 agonists. HEK293 Gal4-LXR luciferase reporter, 24 h. AID 743051. shares compounds with hgDAF12 agonist. 3,300 tested, under 10 active. activation, % at 6.8 µM;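 active means mean activation of the triplicate above a set limit carried over from the primary screen, none filed active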
Target sequence (P55055 whole entry, looked up, the tested form may be a part): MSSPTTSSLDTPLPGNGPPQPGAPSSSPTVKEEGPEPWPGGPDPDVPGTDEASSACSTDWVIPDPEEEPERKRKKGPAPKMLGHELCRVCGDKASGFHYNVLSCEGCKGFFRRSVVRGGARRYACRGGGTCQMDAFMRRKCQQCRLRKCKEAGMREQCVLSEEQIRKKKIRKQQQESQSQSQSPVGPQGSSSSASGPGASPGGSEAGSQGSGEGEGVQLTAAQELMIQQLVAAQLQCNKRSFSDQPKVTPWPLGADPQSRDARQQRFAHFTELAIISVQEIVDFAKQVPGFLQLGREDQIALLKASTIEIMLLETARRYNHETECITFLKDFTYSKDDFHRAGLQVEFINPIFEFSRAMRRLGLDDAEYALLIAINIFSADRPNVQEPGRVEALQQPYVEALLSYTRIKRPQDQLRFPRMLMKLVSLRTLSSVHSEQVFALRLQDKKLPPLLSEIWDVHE
Starred values were filed as active, the others as inactive; x = no result given. Hits are enriched below; roughly 4.1% of the tested compounds scored in any of these assays.

SMILES	ssDAF12 agonist	hcDAF-12 act	hgDAF12 agonist	DAX1 inh-1	DAX1 inh-2	hgDAF12 conf	LXR ag 2
Clc1cccc(Nc2nc(-c3ccncc3)cs2)c1	-1	2	14*	-1	1	7	0
Cc1nc(C)c(-c2csc(Nc3cccc(O)c3)n2)s1	0	3	23*	0	1	14*	1
O=C(/C=C/c1cccc(F)c1)Nc1nccs1	0	5	15*	2	3	15*	1
CC(C)=CCC/C(C)=C/CN1C(=O)N(c2ccc(F)cc2)[C@H]2C[C@@H](c3ccccc3)[C@@H](C)[C@@H](C(=O)N3CCOCC3)C[C@H]21	-2	-2	-7	x	-4	x	x
Cc1cc(C(=O)NNC(=O)C2CCCC2)c(C)o1	-1	1	-3	0	1	x	x
Cc1sc(NC(=O)C2C3CCC(O3)C2C(=O)O)nc1-c1ccc(CC(C)C)cc1 (configuration not stated)	0	5	18*	2	2	10	0
COc1ccc(C=C(C(=O)c2ccccc2)C(=O)c2ccccc2)cc1	-1	1	14*	x	2	11*	0
CCCCOC(=O)Nc1ccc(N2CCCCC2)cc1	0	4	13*	1	3	13*	1
COC(C(=O)Nc1ccnn1C1CCN(Cc2nccs2)CC1)c1ccccc1 (configuration not stated)	-1	2	0	0	0	x	x
Cc1cccc(CNC(=S)OCCN2CCCC23CCC(c2ccccc2)CC3)c1 (configuration not stated)	-2	2	2	x	x	x	x
CCOC(=O)c1c(C)[nH]c(C(=O)CSc2ccccc2)c1C	1	5.6*	18*	0	4	14*	1
N/C(=N\N=C\c1ccc(O)c(O)c1)c1nonc1N	0	2	15*	3	1	6	0
O=C(NCCCN1CCOCC1)c1cc(-c2ccccc2)on1	-1	3	26*	3	1	27*	0
COc1ccc(-c2cc3ccc(O)cc3oc2=O)cc1	0	5	14*	1	3	14*	1
CC(C)CCNC(=O)C1CCN(c2cncnc2)CC1	-1	1	4	x	0	x	x
O=C1c2cc(O)c(O)cc2OC(c2ccc(O)c(O)c2)C1O (configuration not stated)	-1	-1	-1	-1	0	x	x
O=C(NCCc1ccccc1)c1ccc(NC(=O)C2CC2)cc1	0	1	14*	1	3	7	0
COc1ccc(S[C@]2(C(=O)N(C)C)CC(=O)N[C@@H]2c2ccc(OC)cc2)cc1	-1	-1	1	x	0	x	x
O=C(/C=C/Nc1ccc(Oc2ccccc2Cl)cc1)c1ccco1	0	2	15*	3	1	17*	1
Cc1ccccc1-c1nc2ccccc2[nH]1	-1	1	9	2	2	x	x
CC(=O)Nc1ccc(/C(N=Nc2ccccc2)=N/N=C(N)N)cc1	1.6*	5	13*	4.5*	3	16*	1
CCOc1ccc(C(=O)NCC(=O)Nc2cc(C)ccn2)cc1OCC	-1	2	4	3	1	x	x
O=[N+]([O-])c1ccc(NN=Cc2ccccc2O)nc1	-2	1	-1	-3	-4	x	x
O=C(COc1ccccc1[N+](=O)[O-])Nc1ccc(Br)cc1	1	3	16*	6.8*	3	11*	0
O=C(N/C(=C\c1cccc([N+](=O)[O-])c1)C(=O)N1CCCCC1)c1cccs1	-1	-2	-2	0	0	x	x
SMILES	ssDAF12 agonist	hcDAF-12 act	hgDAF12 agonist	DAX1 inh-1	DAX1 inh-2	hgDAF12 conf	LXR ag 2
Cc1cccc(C2NC(=O)c3ccccc3N2)c1 (configuration not stated)	0	2	16*	2	3	14*	0
CCN(/C=N/c1sc2c(c1C#N)CCCCC2)CC	-1	6.1*	14*	3	3	13*	1
C#CCN(C[C@H]1[C@H](OC(=O)NC2CC2)[C@H](OC(=O)NC2CC2)C[C@H]2C(=O)N(c3ccccc3)C(=O)[C@@H]12)S(=O)(=O)c1ccc(C)cc1	0	-1	3	1	0	x	x
S=C(c1ccc(-c2cccc(Cl)c2)o1)N1CCCCC1	1.1*	6.3*	27*	2	4.2*	21*	1
O=[N+]([O-])c1cccc(/C=N/N2CCN(Cc3ccccc3)CC2)c1	-1	-1	5	2	0	x	x
O=C(Cn1cnc2ccccc2c1=O)Nc1ccc2c(c1)OCCO2	0	5	17*	4	3	14*	1
Cc1ccc2c(c1)C(=NC1CCCCC1)c1cc3ccccc3nc1-2	2.4*	15*	20*	1	4.2*	18*	1
COC(=O)C1CN(Cc2ccccc2)CCS(=O)(=O)N1Cc1cn(Cc2ccc(Cl)cc2)nn1 (configuration not stated)	-1	-1	0	x	-1	x	x
O=C(CSc1ncnc2ccccc12)c1ccc2c(c1)OCCO2	-1	-1	5	-2	0	x	x
COc1cccc2cc(C(=O)N3CCCc4ccccc43)oc12	-1	-4	3	0	-1	x	x
CC(=O)c1ccc(NC(=S)NCCc2cccc(Cl)c2)cc1	-1	1	17*	3	3	12*	0
CCc1noc(C)c1C(=O)NCCc1ccc(F)cc1	-1	-2	3	0	1	x	x
COc1ccc2cc(CCNC(=O)c3cccs3)c(=O)[nH]c2c1	0	4	15*	3	4.0*	11*	1
O=C(Nc1nc2c(s1)C(=O)CCC2)c1ccccc1	0	5	16*	0	3	17*	1
Cc1ccccc1C(=O)N=c1sccn1C	-1	1	2	2	0	x	x
O=C(OCc1ccccn1)c1ccc(COc2ccc3ccccc3c2)o1	0	4	14*	2	3	11*	0
Cc1cc(C(=O)NCCc2ccccc2)ccc1[N+](=O)[O-]	0	6	13*	3	3	12*	0
C(=N\N=C\c1cccs1)/c1cccs1	-1	5	14*	2	3.9*	15*	1
COc1ccc(NC(=O)/C(C#N)=C/c2ccc(OCCN3CCOCC3)c(OC)c2)c(OC)c1	x	x	x	1	x	x	x
O=c1c(-c2ccc3c(c2)OCCO3)coc2cc(OC3OC(CO)C(O)C(O)C3O)ccc12 (configuration not stated)	0	5.8*	17*	1	4	14*	1
